In the supplement of paper PMC12340641:

Tests used:
[1] = biological target: IKZF1 (dCK*-IKZF1 fusion in HEK293FT) (UniProt Q13422); test: inhibition of IKZF1 HTRF signal (DMSO = 0%, pomalidomide 10 uM = 100%); higher = lower IKZF1 protein level; details: compound concentration: 5 uM, overnight (~20 h)
Procedure, shortened: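 Compound was tested at 5 μM in single wells on HEK293FT cells (2000/well, 384-well) stably carrying an IKZF1 fusion, overnight at 37 °C. Total IKZF1 was measured in lysates with a commercial HTRF antibody kit as the background-subtracted 665/620 nm time-resolved FRET ratio. The reported figure is percent inhibition of IKZF1 signal, scaled per plate between vehicle and a reference degrader. The vehicle anchor was 0% and the degrader anchor 100%.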

[2] = system: HEK293FT dCK*-only; test: relative growth in counter assay (no AraC = 100%, AraC + DMSO = 0%); higher = more growth rescue independent of IKZF1; details: compound concentration: 5 uM; AraC concentration: 0.3 uM; overnight pretreatment + 4 days AraC
Procedure, shortened: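 For this counter assay, relative growth was normalised on each plate to two kinds of reference wells. HEK293FT cells expressing only an engineered kinase construct (300/well, 384-well) were treated with 5 μM compound 2 h after seeding, then after overnight at 37 °C with a nucleoside suicide substrate at 0.3 μM plus medium for 4 days. On day 5, Hoechst 33342-stained nuclei were counted by imaging, taking wells without suicide substrate as 100% and substrate plus vehicle as 0%.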

[3] = system: HEK293FT dCK*-IKZF1; test: relative growth recovery (pomalidomide 10 uM = 100%, DMSO = 0%); higher = more growth rescue (IKZF1 fusion degradation); details: compound concentration: 5 uM; AraC concentration: 0.3 uM; overnight pretreatment + 4 days AraC
Procedure, shortened: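 HEK293FT cells stably expressing an engineered deoxycytidine kinase–IKZF1 fusion were seeded at 300 per well in 384-well plates and given 5 μM compound 2 h later. After overnight incubation at 37 °C, a nucleoside suicide substrate at 0.3 μM was added with medium for 4 days, and on day 5 Hoechst 33342-stained nuclei were counted by whole-well imaging. Growth recovery was normalised per plate between a reference degrader and vehicle, set to 100% and 0% respectively, and the values are means of duplicates run on different days.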

IKZF1 (dCK*-IKZF1 fusion in HEK293FT), sequence (Q13422 whole entry, looked up, the tested form may be a part): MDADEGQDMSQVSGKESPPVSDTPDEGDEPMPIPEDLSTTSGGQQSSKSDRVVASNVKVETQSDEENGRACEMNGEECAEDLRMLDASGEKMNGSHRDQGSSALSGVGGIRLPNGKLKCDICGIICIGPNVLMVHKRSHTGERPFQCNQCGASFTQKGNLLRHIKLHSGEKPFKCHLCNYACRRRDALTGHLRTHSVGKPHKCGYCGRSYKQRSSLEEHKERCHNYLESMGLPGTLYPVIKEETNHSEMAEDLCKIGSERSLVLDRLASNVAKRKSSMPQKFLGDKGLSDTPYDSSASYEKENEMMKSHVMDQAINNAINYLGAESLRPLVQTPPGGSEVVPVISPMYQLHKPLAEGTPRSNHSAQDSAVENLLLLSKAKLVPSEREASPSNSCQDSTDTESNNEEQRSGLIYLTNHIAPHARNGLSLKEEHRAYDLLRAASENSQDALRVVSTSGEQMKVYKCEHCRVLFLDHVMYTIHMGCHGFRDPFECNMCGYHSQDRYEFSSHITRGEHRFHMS

| SMILES | inhibition of IKZF1 HTRF signal [1] | relative growth in counter assay [2] | relative growth recovery [3] |
| --- | --- | --- | --- |
| CC[C@@H](C(N)=O)N1CCCC1=O | 17.7% | 2.24% | 0.38% |
| OC1=[C@]([C@]2=C(O)C(C(C=O)=C(O)C(O)=C3C(C)C)=C3C=C2C)C(C)=CC4=C1C(C=O)=C(O)C(O)=C4C(C)C [gossypol] | -16.2% | -34.8% | -11.7% |
| CCOc1ccccc1-n1c(C(C)N2CCN(C(=O)COc3ccc(Cl)cc3)CC2)nc2ccccc2c1=O (configuration not stated) [Erastin] | -51.3% | -4.63% | -1.44% |
| O=C(CCCN1CCC(n2c(=O)[nH]c3ccccc32)CC1)c1ccc(F)cc1 [benperidol] | -18.1% | 4.87% | 1.78% |
| Fc1ccc(C(OCCN2CCN(C/C=C/c3ccccc3)CC2)c2ccc(F)cc2)cc1 | -25.2% | 4.29% | 8.18% |
| O=C(Nc1ccc(Br)cc1)c1cc(Br)cc(Br)c1O [tribomsalan] | 13.9% | -2.64% | -2.67% |
| N#Cc1nn(-c2c(Cl)cc(C(F)(F)F)cc2Cl)c(N)c1S(=O)C(F)(F)F (configuration not stated) | -50.9% | 7.45% | -1.52% |
| c1ccc2c(c1)Nc1ccccc1S2 | -13.2% | -0.21% | 0.68% |
| C[C@@H]1C[C@@H]([C@H](O)CC2CC(=O)NC(=O)C2)C(=O)[C@@H](C)C1 | 79.8% | -33.1% | -12% |
| N=C(Nc1ccccc1)Nc1ccccc1 [diphenylguanidine] | -55.9% | -6.47% | -1.17% |
| O=C1c2ccccc2C(=O)c2ccccc21 [anthraquinone] | -34.9% | 0.57% | -0.655% |
| COc1ccc2c(c1)/C(=C/c1cnc[nH]1)C(=O)N2 | -35.9% | -21.6% | -7.43% |
| COc1ccc(C[C@H]2NC[C@H](O)[C@H]2OC(C)=O)cc1 [anisomycin] | 63.3% | -34.7% | -12.5% |
| O=C(CCCN1CCC2(CC1)C(=O)NCN2c1ccccc1)c1ccc(F)cc1 [spiperone] | -3.55% | -1.41% | -0.995% |
| N#Cc1cn([C@@H]2O[C@H](CO)[C@@H](O)[C@H]2O)c2ncnc(N)c12 [toyocamycin] | 44.4% | -34.2% | -12.9% |
| Clc1ccc(C(OCCN2CCCCC2)c2ccccc2)cc1 (configuration not stated) | -26.4% | -4.94% | -0.525% |
| Clc1ccccc1C(c1ccccc1)(c1ccccc1)n1cccn1 | -25.1% | 1.96% | -1.69% |
| C[C@@]1(CO)[C@H](O)CC[C@@]2(C)[C@H]1CC[C@H]1C[C@@H]3C[C@@]12CC[C@]3(O)CO [Aphidicolin] | -14.2% | -34.1% | -12.3% |
| COC[C@H]1OC(=O)c2coc3c2[C@@]1(C)C1=C(C3=O)[C@@H]2CCC(=O)[C@@]2(C)C[C@H]1OC(C)=O [Wortmannin] | 1.66% | 0.96% | 1.92% |
| CC[C@@H](C(=O)O)C1CC[C@H](C)C([C@@H](C)[C@H](O)[C@H](C)C(=O)[C@H](CC)C2O[C@]3(C=C[C@@H](O)[C@]4(CC[C@@](C)(C5CC[C@](O)(CC)[C@H](C)O5)O4)O3)[C@H](C)C[C@@H]2C)O1 (some centres not stated) [Salinomycin (Procoxacin)] | -5.47% | -10.3% | -1.1% |
| CC(C)[C@]12O[C@H]1[C@@H]1O[C@]13[C@]1(O[C@H]1C[C@H]1C4=C(CC[C@@]13C)C(=O)OC4)[C@@H]2O [Triptolide] | 29.6% | -34% | -12.8% |
| CCCCC1(C2CCCC2)Cc2cc(OCCCC(=O)O)c(Cl)c(Cl)c2C1=O (configuration not stated) | -38.8% | 2.86% | 0.8% |
| O=c1[nH]c2ccccc2n1CCCN1CCC(n2c(=O)[nH]c3cc(Cl)ccc32)CC1 | 4.83% | -4.05% | 2.7% |
| Fc1ccc(C(OCCN2CCN(CCCc3ccccc3)CC2)c2ccc(F)cc2)cc1 [vanoxerine] | -25.6% | -32.4% | -10.5% |
| C=C(C)CN1CC[C@]23c4c5ccc(O)c4O[C@H]2c2[nH]c4ccccc4c2C[C@@]3(O)C1C5 | -30.3% | -7.54% | -3.3% |
| O=[N+]([O-])c1cc(O)c(O)c([N+](=O)[O-])c1 | -33.8% | 2.01% | 0.23% |
| CCCCCCCCCCCCCCCC[n+]1ccccc1 | -19.4% | -34.4% | -13% |
| Cc1cc(C(C#N)c2ccc(Cl)cc2)c(Cl)cc1NC(=O)c1cc(I)cc(I)c1O (configuration not stated) | -5.04% | -3.81% | -0.555% |
| CC[C@@]1(C2O[C@@H](C3O[C@@](O)(CO)[C@H](C)C[C@@H]3C)C[C@@H]2C)CC[C@H]([C@]2(C)CC[C@]3(C[C@H](O)[C@@H](C)[C@@H]([C@@H](C)[C@@H](OC)[C@H](C)C(=O)O)O3)O2)O1 (some centres not stated) | 9.03% | -4.55% | -0.68% |
